According to PubChem BioAssay (NCI):
This is part of a sample that, as a whole, favours compounds with a hit. Of some 79,000 tested, about 15% had one in any assay. The source made the active and inactive calls. No stated cut-off is given here; in the data, active means growth inhibition above about 70%; inactive means the rest.

How the values were obtained:
[1] = NCI Yeast Anticancer Drug Screen. Data for the rad52 strain (AID 147);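 further: 0% = growth of vehicle-treated control cultures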; conditions: S. cerevisiae rad52 mutant growth inhibition, hits give high values
Method in brief: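 Read-out: growth inhibition versus vehicle-treated controls. Cells were a DNA repair-deficient yeast strain treated with compounds.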

[2] = NCI Yeast Anticancer Drug Screen. Data for the wt1 strain (AID 149);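 further: 0% = growth of vehicle-treated wt1 cultures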; conditions: S. cerevisiae wt1 strain (SPY 50644) growth inhibition, hits give high values
Method in brief: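 Each compound is tested on wt1 yeast and the loss of growth versus vehicle gives the inhibition value.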

[3] = NCI Yeast Anticancer Drug Screen. Data for the rad50EPP+ strain (AID 151);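 further: 0% = growth of vehicle-treated control cultures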; conditions: S. cerevisiae rad50 mutant strain, hits give high values
Method in brief: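 Growth inhibition read against vehicle controls in rad50EPP+ yeast, a strain altered in DNA damage repair, after compound exposure.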

[4] = NCI Yeast Anticancer Drug Screen. Data for the mgt1 strain (AID 153); conditions: S. cerevisiae mgt1 mutant growth inhibition, hits give high values
Method in brief: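 mgt1 yeast grown with test compound; read-out is growth inhibition versus vehicle-treated cultures.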

[5] = NCI Yeast Anticancer Drug Screen. Data for the rad50 strain (AID 155);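 further: 0% = growth of vehicle-only cultures of the same strain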; conditions: S. cerevisiae rad50 strain growth inhibition, hits give high values
Method in brief: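 Vehicle-treated cultures provide the reference for the growth inhibition reported for compound-exposed, repair-deficient yeast.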

[6] = NCI Yeast Anticancer Drug Screen. Data for the mec2-1 strain (AID 157); conditions: S. cerevisiae mec2-1 strain, hits give high values
Method in brief: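 Yeast mec2-1 mutant treated with compound. Readout: growth inhibition vs vehicle controls.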

[7] = NCI Yeast Anticancer Drug Screen. Data for the rad14 strain (AID 159);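 further: 0% = growth of vehicle-treated control cultures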; conditions: S. cerevisiae rad14 strain growth inhibition, hits give high values
Method in brief: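 Inhibition of growth is reported for a repair-deficient yeast mutant following compound treatment, calculated relative to cultures that received vehicle.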

[8] = NCI Yeast Anticancer Drug Screen. Data for the sgs1 mgt1 strain (AID 161);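 further: 0% = growth of cultures given vehicle only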; conditions: S. cerevisiae sgs1 mgt1 strain, hits give high values
Method in brief: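 Mutant yeast exposed to compound; growth scored against vehicle-only wells.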

[9] = NCI Yeast Anticancer Drug Screen. Data for the CLN2oe strain (AID 163);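 further: 0% = growth of vehicle-only control cultures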; conditions: S. cerevisiae CLN2oe strain, hits give high values
Method in brief: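 Read-out: yeast growth inhibition, expressed relative to vehicle-only controls. The strain bears an engineered cell-cycle alteration.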

[10] = NCI Yeast Anticancer Drug Screen. Data for the cln2 rad14 strain (AID 165);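 further: 0% = growth equal to vehicle treated cultures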; conditions: S. cerevisiae cln2 rad14 strain, hits give high values
Method in brief: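 cln2 rad14 yeast strain; compound exposure; growth inhibition read vs vehicle controls.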

[11] = NCI Yeast Anticancer Drug Screen. Data for the bub3 strain (AID 167); conditions: S. cerevisiae bub3 mutant strain, hits give high values
Method in brief: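 Mutant yeast screening strain plus compound; vehicle-treated cultures serve as the 0% inhibition reference.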

[12] = NCI Yeast Anticancer Drug Screen. Data for the wt2 strain (AID 169); conditions: S. cerevisiae wt2 strain growth inhibition, hits give high values
Method in brief: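 Read-out: growth inhibition versus vehicle-treated control cultures after compound exposure of the yeast strain.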

[13] = NCI Yeast Anticancer Drug Screen. Data for the mlh1 strain (AID 171);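 further: 0% = growth of vehicle-treated control cultures of the same strain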; conditions: S. cerevisiae mlh1 strain growth inhibition, hits give high values
Method in brief: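 Read-out: growth inhibition versus vehicle controls. Strain: engineered yeast with a defined DNA repair or cell cycle defect, compound-treated.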

[14] = NCI Yeast Anticancer Drug Screen. Data for the sgs1 strain (AID 173);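 further: 0% = growth of vehicle-only control cultures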; conditions: S. cerevisiae sgs1 mutant, hits give high values
Method in brief: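 Read-out: yeast growth inhibition relative to vehicle controls, following compound exposure of a strain with a defined DNA repair/cell cycle alteration.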

[15] = NCI Yeast Anticancer Drug Screen. Data for the mlh1 rad18 strain (AID 175); conditions: S. cerevisiae mlh1 rad18 strain growth inhibition, hits give high values
Method in brief: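 Yeast w/ defined DNA-repair lesions; compound exposure; growth vs vehicle controls → % inhibition.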

[16] = NCI Yeast Anticancer Drug Screen. Data for the rad18 strain (AID 177); conditions: S. cerevisiae rad18 mutant growth inhibition, hits give high values
Method in brief: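 Readout: growth inhibition vs vehicle controls. Cells: genetically altered yeast strain, DNA repair defect.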

[17] = at 5.0 µM (retest, dose inferred, filed as 0.5)
[18] = at 50.0 µM (retest, dose inferred, filed as 5.0)

Measured: growth inhibition

COc1ccc2c(c1)[nH]c1c(/C=C/c3ccccc3)nccc12
active: [1]; at 100.0 µM 97% | [2]; at 100.0 µM 97% | [3]; at 100.0 µM 78% | [4]; at 33.0 µM 94% | [4]; at 100.0 µM 98% | [5]; at 33.0 µM 78% | [5]; [18] 93% | [5]; at 50.0 µM 89.5% | [5]; at 100.0 µM 96% | [6]; at 33.0 µM 75% | [6]; [18] 93% | [6]; at 50.0 µM 92.1% | [6]; at 100.0 µM 98% | [7]; at 33.0 µM 71% | [7]; at 100.0 µM 97% | [8]; [18] 80% | [8]; at 50.0 µM 92.5% | [9]; at 100.0 µM 98% | [10]; [18] 74% | [10]; at 50.0 µM 70.7% | [11]; [18] 82% | [11]; at 50.0 µM 87.8% | [11]; at 100.0 µM 98% | [12]; at 100.0 µM 97% | [13]; at 100.0 µM 96% | [14]; at 33.0 µM 78% | [14]; at 100.0 µM 97% | [15]; [18] 95% | [15]; at 50.0 µM 89.5% | [16]; at 100.0 µM 97%
inactive: [1]; at 1.2 µM 9% | [1]; at 3.7 µM -8% | [1]; at 11.0 µM -2% | [1]; at 33.0 µM 50% | [2]; at 1.2 µM -34% | [2]; at 3.7 µM -32% | [2]; at 11.0 µM -18% | [2]; at 33.0 µM 41% | [3]; at 1.2 µM 0% | [3]; at 3.7 µM 7% | [3]; at 11.0 µM 13% | [3]; at 33.0 µM 46% | [4]; at 1.2 µM 9% | [4]; at 3.7 µM 3% | [4]; at 11.0 µM 18% | [5]; at 1.2 µM 31% | [5]; at 3.7 µM 29% | [5]; [17] 44% | [5]; at 11.0 µM 23% | [6]; at 1.2 µM -9% | [6]; at 3.7 µM -6% | [6]; [17] 42% | [6]; at 11.0 µM 1% | [7]; at 1.2 µM -29% | [7]; at 3.7 µM -25% | [7]; at 11.0 µM -22% | [8]; [17] -28% | [9]; at 1.2 µM -15% | [9]; at 3.7 µM -23% | [9]; at 11.0 µM -38% | [9]; at 33.0 µM 63% | [10]; [17] 40% | [11]; at 1.2 µM 12% | [11]; at 3.7 µM 19% | [11]; [17] -24% | [11]; at 11.0 µM 27% | [11]; at 33.0 µM 48% | [12]; at 1.2 µM -36% | [12]; at 3.7 µM -29% | [12]; at 11.0 µM -30% | [12]; at 33.0 µM 68% | [13]; at 1.2 µM -42% | [13]; at 3.7 µM -36% | [13]; at 11.0 µM -35% | [13]; at 33.0 µM 68% | [14]; at 1.2 µM 2% | [14]; at 3.7 µM -7% | [14]; at 11.0 µM -3% | [15]; [17] 29% | [16]; at 1.2 µM 11% | [16]; at 3.7 µM 0% | [16]; at 11.0 µM 6% | [16]; at 33.0 µM 67%

O=C1c2c(O)cccc2-c2nn(CCNCCO)c3ccc(NCCNCCO)c1c23
inactive: [1]; at 1.2 µM 17% | [1]; at 3.7 µM 43% | [2]; at 1.2 µM 8% | [2]; at 3.7 µM -2% | [2]; at 11.0 µM 11% | [2]; at 33.0 µM 2% | [2]; at 100.0 µM -4% | [3]; at 1.2 µM 15% | [3]; at 3.7 µM 19% | [3]; at 11.0 µM 39% | [3]; at 33.0 µM 54% | [4]; at 1.2 µM 16% | [4]; at 3.7 µM 11% | [4]; at 11.0 µM -3% | [4]; at 33.0 µM -10% | [4]; at 100.0 µM 2% | [5]; at 1.2 µM 26% | [5]; at 3.7 µM 42% | [5]; [17] 27% | [6]; at 1.2 µM 42% | [6]; at 3.7 µM 29% | [6]; [17] -25% | [6]; at 11.0 µM 40% | [6]; at 33.0 µM 10% | [6]; [18] -14% | [6]; at 50.0 µM 20.4% | [6]; at 100.0 µM 39% | [7]; at 1.2 µM -3% | [7]; at 3.7 µM -2% | [7]; at 11.0 µM -21% | [7]; at 33.0 µM -13% | [7]; at 100.0 µM 2% | [8]; [17] 1% | [8]; [18] -2% | [8]; at 50.0 µM 7% | [9]; at 1.2 µM 26% | [9]; at 3.7 µM 22% | [9]; at 11.0 µM 21% | [9]; at 33.0 µM 5% | [9]; at 100.0 µM 18% | [10]; [17] 26% | [10]; [18] 14% | [10]; at 50.0 µM -7.2% | [11]; at 1.2 µM 1% | [11]; at 3.7 µM -9% | [11]; [17] -24% | [11]; at 11.0 µM -15% | [11]; at 33.0 µM -30% | [11]; [18] -13% | [11]; at 50.0 µM -19.2% | [11]; at 100.0 µM -26% | [12]; at 1.2 µM -46% | [12]; at 3.7 µM -27% | [12]; at 11.0 µM -41% | [12]; at 33.0 µM -53% | [12]; at 100.0 µM -42% | [13]; at 1.2 µM 29% | [13]; at 3.7 µM 7% | [13]; at 11.0 µM 15% | [13]; at 33.0 µM 13% | [13]; at 100.0 µM 21% | [14]; at 1.2 µM 7% | [14]; at 3.7 µM 5% | [14]; at 11.0 µM 7% | [14]; at 33.0 µM 11% | [14]; at 100.0 µM 28% | [15]; [17] -6% | [15]; [18] -7% | [16]; at 1.2 µM 13% | [16]; at 3.7 µM 15% | [16]; at 11.0 µM -2% | [16]; at 33.0 µM 9% | [16]; at 100.0 µM 0%
active: [1]; at 11.0 µM 73% | [1]; at 33.0 µM 81% | [1]; at 100.0 µM 87% | [3]; at 100.0 µM 77% | [5]; at 11.0 µM 74% | [5]; at 33.0 µM 85% | [5]; [18] 79% | [5]; at 50.0 µM 76.9% | [5]; at 100.0 µM 87%

Cc1cc(N=C2C=CC(=[N+](C)C)C=C2)c(N)cc1N
inactive: [1]; at 1.2 µM -7% | [1]; at 3.7 µM -9% | [1]; at 11.0 µM 15% | [1]; at 33.0 µM 45% | [2]; at 1.2 µM 12% | [2]; at 3.7 µM 15% | [2]; at 11.0 µM 23% | [2]; at 33.0 µM 52% | [3]; at 1.2 µM -8% | [3]; at 3.7 µM -6% | [3]; at 11.0 µM -5% | [3]; at 33.0 µM 9% | [3]; at 100.0 µM 47% | [4]; at 1.2 µM 4% | [4]; at 3.7 µM 15% | [4]; at 11.0 µM 28% | [4]; at 33.0 µM 52% | [5]; at 1.2 µM -2% | [5]; at 3.7 µM 1% | [5]; [17] 54% | [5]; at 11.0 µM 15% | [5]; at 33.0 µM 52% | [5]; [18] 61% | [5]; at 50.0 µM 46.4% | [6]; at 1.2 µM -16% | [6]; at 3.7 µM -13%
active: [1]; at 100.0 µM 72% | [2]; at 100.0 µM 75% | [4]; at 100.0 µM 75% | [5]; at 100.0 µM 71%
